# In PubChem BioAssay (Tox21):
# Several values for one entry are separate records, joined by “and”; a condition that tells them apart may be missing. Equal values may be shown once. Inconclusive results are not listed. Where a call stands in place of a potency, no number is given. Some compounds were tested as several samples or in several runs, with calls that do not always agree. Activity calls are given as the source filed them. Calls follow the shape of the dose curve; as a rule, active = well fitted activation curve with a large enough effect in the repeat runs; inconclusive = weak or mixed curves; inactive = flat fitted curve, though single readings scatter.
# Test: A CellTox Green Cytotoxicity Assay to monitor cytotoxicity in HEK293 cells - 32 hour (AID 1224881); also: nearly all actives have a fitted effect of over 40% in size
# Settings: CellTox Green fluorescence; series mostly up to 76.8 µM
# Description: National Center for Advancing Translational Sciences [NCATS]
# NIH Chemical Genomics Center [NCGC]
# U.S. Environmental Protection Agency [EPA]
# National Institutes of Environmental Health Sciences [NIEHS]
# National Toxicology Program [NTP]
# Cell-based models are critical for drug discovery. Determining the natural cytotoxic effects resulting from test compounds is an essential research activity. A CellTox Green Cytotoxicity Assay to monitor cytotoxicity in real time of continues cell culture during 40 hours of the compound treatment was used to screen Tox21 10K library compounds in Hek293 cells. CellTox Green Cytotoxicity Assay is a nonlytic, homogeneous, biofluorescent method to measure cytotoxicity in cell culture after experimental manipulation. The assay system uses a proprietary asymmetric cyanine dye that is excluded from viable cells but preferentially stains the dead cell's DNA. […] Viable cells produce no appreciable increases in fluorescence. Therefore, the fluorescence signal produced by the binding interaction with dead cell DNA is proportional to cytotoxicity.
# The mixture of Hek293 cell suspension and reagents were dispensed at 600cells/6 ul/well in 1536-well tissue culture treated black solid bottom plates using a Multidrop dispenser. After the assay plates were incubated at a 37 C/5% CO2 incubator for 5 hours, 23 nL of compounds dissolved in DMSO, positive and negative controls was transferred to the assay plate by a pintool work station. The plates were incubated at 37 C for 40 hours. The fluorescence intensity were measured at 0h, 8h, 16h, 24h, 32h and 40h time points using ViewLux plate reader during compound treatment.
# Potency is read from the fitted curve at half-maximal effect.
row,SMILES,Potency
1,O=C(O)c1nc(Cl)ccc1Cl,inactive
2,CCCC[N+]1(C)CCCC1,inactive
3,CCCCCCn1cc[n+](C)c1,inactive
4,COc1ccc(N)cc1,inactive
5,CCCC[n+]1ccccc1,inactive
6,Oc1ccccc1-c1ccccc1,inactive
7,CCCC[N+]1(C)CCCCC1,inactive
8,O=[N+]([O-])c1ccccc1O,inactive
9,Cc1cc(Cl)ccc1OCC(=O)O,inactive
10,Nc1ccccc1,inactive
11,CCOP(=S)(OCC)Oc1ccc2c(C)c(Cl)c(=O)oc2c1,inactive
12,O=S(=O)(O)O,inactive
13,C=CCOC(Cn1ccnc1)c1ccc(Cl)cc1Cl (stereo not given),55.1 µM (active) and inactive
14,O=C(O)c1ccccc1O,inactive
15,Nc1ccc(Cl)cc1,inactive
16,O=C(O)CC(O)(CC(=O)O)C(=O)O,inactive
17,CCCC[n+]1cccc(C)c1,inactive
18,CN(C)[C@@H]1C(=O)C(C(N)=O)=C(O)[C@@]2(O)C(=O)C3=C(O)c4c(O)cccc4[C@@](C)(O)[C@H]3[C@H](O)[C@@H]12,inactive
19,Nc1ccc(-c2ccc(N)c(Cl)c2)cc1Cl,inactive and 49 µM (active)
20,O=P1(N(CCCl)CCCl)NCCCO1 (stereo not given),inactive

row,SMILES,Potency
1,Nc1ccc(-c2ccc(N)cc2)cc1,inactive
2,CNC,inactive
3,C[C@]12CCC(=O)C=C1CC[C@@H]1[C@@H]2CC[C@]2(C)C(=O)CC[C@@H]12,inactive
4,O=C(O)C(Cl)Cl,inactive
5,CCCC[n+]1ccccc1C,inactive
6,CCCCCCCCCCn1cc[n+](C)c1,inactive
7,CCCCn1cc[n+](C)c1,inactive
8,CC(Cl)(Cl)C(=O)O,inactive
9,C1CCC(NC2CCCCC2)CC1,inactive
10,CCCCCCCCCCCC(=O)O,inactive
11,COP(=O)(OC)OC=C(Cl)Cl,inactive
12,COc1ccccc1N,inactive
13,O=c1nc(O)n(Cl)c(=O)n1Cl,inactive
14,CC[N+](CC)(CC)CC,inactive
15,CCC[N+]1(C)CCCC1,inactive
16,CCC(=O)C(CC(C)N(C)C)(c1ccccc1)c1ccccc1 (stereo not given),inactive
17,CCCCCCCCn1cc[n+](C)c1,21.7 µM (active) and inactive
18,CCCCn1cc[n+](C)c1C,inactive
19,N#CS,inactive
20,O=[N+]([O-])O,inactive
